Assay results as given in the supplement of paper PMC10849652.
Targets with a hit are over-represented here; the source holds about 7,900 in all. About 0.6% of all pairs of compound and target were hits. Values without a mark were called inactive.

Columns and labels:
Assay in all cases: log2 fold change, soluble protein after heating vs DMSO (PISA); higher = thermal stabilisation; K562 cells, 10 uM, 30 min; active = over 0.2 and 3.5 SD of the protein, either way, in both replicates (recomputed)
bafetinib = compound: Cc1ccc(NC(=O)c2ccc(CN3CC[C@H](N(C)C)C3)c(C(F)(F)F)c2)cc1Nc1nccc(-c2cncnc2)n1 [bafetinib]
Summary of the method: (§1)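 K562 cells at 2×10^6 cells/mL were exposed to 10 μM compound for 30 min, then aliquots were heated for 3 min across 48°C-58°C, pooled, and extracted in PBS containing 0.5% NP-40 at 4°C. The supernatant after 21,000xg for 90 min was taken as soluble protein and measured by TMTpro 16plex LC-MS/MS with channel sums equalised. Thermal stability is reported relative to control samples, with values from duplicates. Fold changes are given on a log2 scale.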

[1] = compound: Cc1cccc(CC(=O)N2CCc3c2ccc(-c2cn(C)c4ncnc(N)c24)c3F)n1
Summary of the method: as §1

nilotinib = compound: Cc1cn(-c2cc(NC(=O)c3ccc(C)c(Nc4nccc(-c5cccnc5)n4)c3)cc(C(F)(F)F)c2)cn1 [nilotinib]
Summary of the method: as §1

[2] = compound: Cc1nc(Nc2n[nH]c3c2CN(C(=O)N[C@H](CN(C)C)c2ccccc2)C3(C)C)c2sccc2n1
Summary of the method: as §1

dasatinib = compound: Cc1nc(Nc2ncc(C(=O)Nc3c(C)cccc3Cl)s2)cc(N2CCN(CCO)CC2)n1 [dasatinib]
Summary of the method: as §1

[3] = compound: Cc1ncc(-c2ccnc(Nc3ccc(S(C)(=O)=O)cc3)n2)n1C(C)C
Summary of the method: as §1

[4] = compound: Cn1cc(-c2ccc3c(c2)CCN3C(=O)Cc2cccc(C(F)(F)F)c2)c2c(N)ncnc21
Summary of the method: as §1

[5] = compound: Cn1cc(-c2ccc3nnc(C(F)(F)c4ccc5ncccc5c4)n3n2)cn1
Summary of the method: as §1

tipifarnib = compound: Cn1cncc1[C@@](N)(c1ccc(Cl)cc1)c1ccc2c(c1)c(-c1cccc(Cl)c1)cc(=O)n2C [tipifarnib]
Summary of the method: as §1

mubritinib = compound: FC(F)(F)c1ccc(/C=C/c2nc(COc3ccc(CCCCn4ccnn4)cc3)co2)cc1 [mubritinib]
Summary of the method: as §1

[6] = compound: NC(=O)Nc1cc(-c2cccc(F)c2)sc1C(=O)N[C@H]1CCCNC1
Summary of the method: as §1

[7] = compound: NC(=O)c1cnc(N[C@@H]2CCCC[C@@H]2N)nc1Nc1cccc(-n2nccn2)c1
Summary of the method: as §1

[8] = compound: NC1(c2ccc(-c3nc4ccn5c(=O)[nH]nc5c4cc3-c3ccccc3)cc2)CCC1
Summary of the method: as §1

[9] = compound: NCC(=O)Nc1ccc(-n2nc(C(F)(F)F)cc2-c2ccc3c(ccc4ccccc43)c2)cc1
Summary of the method: as §1

entinostat = compound: Nc1ccccc1NC(=O)c1ccc(CNC(=O)OCc2cccnc2)cc1 [entinostat]
Summary of the method: as §1

vorinostat = compound: O=C(CCCCCCC(=O)Nc1ccccc1)NO [vorinostat]
Summary of the method: as §1

citarinostat = compound: O=C(CCCCCCNC(=O)c1cnc(N(c2ccccc2)c2ccccc2Cl)nc1)NO [citarinostat]
Summary of the method: as §1

silmitasertib = compound: O=C(O)c1ccc2c(c1)nc(Nc1cccc(Cl)c1)c1ccncc12 [silmitasertib]
Summary of the method: as §1

[10] = compound: O=C1NC(=O)C(c2cnc3ccccn23)=C1c1cn2c3c(cc(F)cc13)CN(C(=O)N1CCCCC1)CC2
Summary of the method: as §1

[11] = compound: c1cc(OCCN2CCCCC2)cc(-c2n[nH]c3ccc(-c4nnc[nH]4)cc23)c1
Summary of the method: as §1

Sequence of UniProt Q96FX7 (Q96FX7 whole entry, looked up): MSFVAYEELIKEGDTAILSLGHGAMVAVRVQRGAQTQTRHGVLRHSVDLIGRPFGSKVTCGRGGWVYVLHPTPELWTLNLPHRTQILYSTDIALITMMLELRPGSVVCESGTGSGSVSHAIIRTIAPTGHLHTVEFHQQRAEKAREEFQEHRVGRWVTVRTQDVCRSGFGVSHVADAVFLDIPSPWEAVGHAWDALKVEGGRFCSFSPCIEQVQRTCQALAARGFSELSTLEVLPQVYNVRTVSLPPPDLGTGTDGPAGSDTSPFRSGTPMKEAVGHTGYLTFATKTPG
Sequence of UniProt Q7Z7E8 (Q7Z7E8 whole entry, looked up): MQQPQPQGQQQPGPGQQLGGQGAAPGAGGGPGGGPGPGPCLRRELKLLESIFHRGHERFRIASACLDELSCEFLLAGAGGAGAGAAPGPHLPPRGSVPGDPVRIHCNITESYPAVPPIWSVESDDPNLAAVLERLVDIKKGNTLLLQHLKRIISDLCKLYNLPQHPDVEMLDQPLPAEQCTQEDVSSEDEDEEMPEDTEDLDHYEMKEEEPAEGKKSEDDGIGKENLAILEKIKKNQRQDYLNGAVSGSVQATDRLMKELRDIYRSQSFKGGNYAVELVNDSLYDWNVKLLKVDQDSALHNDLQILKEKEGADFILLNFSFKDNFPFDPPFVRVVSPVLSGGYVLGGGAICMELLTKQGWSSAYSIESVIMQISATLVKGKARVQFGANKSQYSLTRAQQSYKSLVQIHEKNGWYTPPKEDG
Sequence of UniProt Q9BUB7 (Q9BUB7 whole entry, looked up): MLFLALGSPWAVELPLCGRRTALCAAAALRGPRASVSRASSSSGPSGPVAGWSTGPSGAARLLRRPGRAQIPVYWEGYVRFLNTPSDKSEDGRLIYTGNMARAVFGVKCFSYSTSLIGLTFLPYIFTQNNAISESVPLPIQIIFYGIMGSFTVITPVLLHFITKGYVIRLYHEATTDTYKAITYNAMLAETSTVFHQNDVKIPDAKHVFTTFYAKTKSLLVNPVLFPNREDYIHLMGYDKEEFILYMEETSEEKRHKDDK
Sequence of UniProt Q9H270 (Q9H270 whole entry, looked up): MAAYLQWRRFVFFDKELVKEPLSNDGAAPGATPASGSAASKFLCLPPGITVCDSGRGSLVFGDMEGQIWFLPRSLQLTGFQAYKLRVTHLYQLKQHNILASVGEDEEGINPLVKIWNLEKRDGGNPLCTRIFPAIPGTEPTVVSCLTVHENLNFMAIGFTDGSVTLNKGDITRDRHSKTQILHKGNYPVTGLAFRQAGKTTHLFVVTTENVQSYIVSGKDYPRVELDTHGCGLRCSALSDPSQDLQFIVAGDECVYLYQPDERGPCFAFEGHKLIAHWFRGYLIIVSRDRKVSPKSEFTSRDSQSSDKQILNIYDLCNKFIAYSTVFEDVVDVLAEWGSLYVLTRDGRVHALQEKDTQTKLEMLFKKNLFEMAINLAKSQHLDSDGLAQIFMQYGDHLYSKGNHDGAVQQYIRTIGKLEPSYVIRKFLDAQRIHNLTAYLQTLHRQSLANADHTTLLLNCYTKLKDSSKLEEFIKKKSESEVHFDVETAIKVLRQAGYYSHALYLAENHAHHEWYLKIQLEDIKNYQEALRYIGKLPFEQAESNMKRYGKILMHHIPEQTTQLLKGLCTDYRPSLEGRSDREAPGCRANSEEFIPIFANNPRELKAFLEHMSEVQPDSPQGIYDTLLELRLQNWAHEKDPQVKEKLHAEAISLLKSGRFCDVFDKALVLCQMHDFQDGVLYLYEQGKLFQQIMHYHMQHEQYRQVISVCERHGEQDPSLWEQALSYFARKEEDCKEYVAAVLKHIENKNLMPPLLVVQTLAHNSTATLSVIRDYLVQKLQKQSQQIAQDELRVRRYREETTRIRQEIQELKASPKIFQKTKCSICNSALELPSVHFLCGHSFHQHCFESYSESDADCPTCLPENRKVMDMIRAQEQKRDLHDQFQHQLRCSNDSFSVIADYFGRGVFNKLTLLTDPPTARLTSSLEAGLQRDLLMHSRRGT
Sequence of UniProt Q6ZXV5 (Q6ZXV5 whole entry, looked up): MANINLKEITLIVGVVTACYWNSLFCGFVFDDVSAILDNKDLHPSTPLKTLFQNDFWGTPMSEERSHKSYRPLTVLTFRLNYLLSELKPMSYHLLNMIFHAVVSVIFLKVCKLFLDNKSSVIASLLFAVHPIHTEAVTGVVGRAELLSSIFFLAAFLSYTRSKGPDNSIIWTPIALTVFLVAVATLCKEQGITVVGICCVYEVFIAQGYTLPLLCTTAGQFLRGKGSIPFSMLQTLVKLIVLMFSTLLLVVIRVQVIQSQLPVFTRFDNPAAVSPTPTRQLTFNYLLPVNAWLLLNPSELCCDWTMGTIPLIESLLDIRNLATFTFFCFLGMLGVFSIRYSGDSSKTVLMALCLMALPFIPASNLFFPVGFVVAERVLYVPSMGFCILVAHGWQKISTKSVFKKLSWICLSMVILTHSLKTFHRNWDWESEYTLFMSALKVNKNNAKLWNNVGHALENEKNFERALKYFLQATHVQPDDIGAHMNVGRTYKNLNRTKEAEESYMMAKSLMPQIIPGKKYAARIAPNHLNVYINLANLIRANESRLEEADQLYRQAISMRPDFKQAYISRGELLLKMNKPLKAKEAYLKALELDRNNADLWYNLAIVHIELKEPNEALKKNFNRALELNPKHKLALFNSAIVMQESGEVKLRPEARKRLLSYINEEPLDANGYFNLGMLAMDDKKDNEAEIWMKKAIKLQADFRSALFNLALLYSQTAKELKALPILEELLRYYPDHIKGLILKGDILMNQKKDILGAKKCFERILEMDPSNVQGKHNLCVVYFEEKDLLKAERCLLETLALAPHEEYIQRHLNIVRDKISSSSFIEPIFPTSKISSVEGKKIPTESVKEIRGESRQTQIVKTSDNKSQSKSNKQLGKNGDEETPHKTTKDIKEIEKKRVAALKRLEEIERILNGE
Sequence of UniProt Q641Q2 (Q641Q2 whole entry, looked up): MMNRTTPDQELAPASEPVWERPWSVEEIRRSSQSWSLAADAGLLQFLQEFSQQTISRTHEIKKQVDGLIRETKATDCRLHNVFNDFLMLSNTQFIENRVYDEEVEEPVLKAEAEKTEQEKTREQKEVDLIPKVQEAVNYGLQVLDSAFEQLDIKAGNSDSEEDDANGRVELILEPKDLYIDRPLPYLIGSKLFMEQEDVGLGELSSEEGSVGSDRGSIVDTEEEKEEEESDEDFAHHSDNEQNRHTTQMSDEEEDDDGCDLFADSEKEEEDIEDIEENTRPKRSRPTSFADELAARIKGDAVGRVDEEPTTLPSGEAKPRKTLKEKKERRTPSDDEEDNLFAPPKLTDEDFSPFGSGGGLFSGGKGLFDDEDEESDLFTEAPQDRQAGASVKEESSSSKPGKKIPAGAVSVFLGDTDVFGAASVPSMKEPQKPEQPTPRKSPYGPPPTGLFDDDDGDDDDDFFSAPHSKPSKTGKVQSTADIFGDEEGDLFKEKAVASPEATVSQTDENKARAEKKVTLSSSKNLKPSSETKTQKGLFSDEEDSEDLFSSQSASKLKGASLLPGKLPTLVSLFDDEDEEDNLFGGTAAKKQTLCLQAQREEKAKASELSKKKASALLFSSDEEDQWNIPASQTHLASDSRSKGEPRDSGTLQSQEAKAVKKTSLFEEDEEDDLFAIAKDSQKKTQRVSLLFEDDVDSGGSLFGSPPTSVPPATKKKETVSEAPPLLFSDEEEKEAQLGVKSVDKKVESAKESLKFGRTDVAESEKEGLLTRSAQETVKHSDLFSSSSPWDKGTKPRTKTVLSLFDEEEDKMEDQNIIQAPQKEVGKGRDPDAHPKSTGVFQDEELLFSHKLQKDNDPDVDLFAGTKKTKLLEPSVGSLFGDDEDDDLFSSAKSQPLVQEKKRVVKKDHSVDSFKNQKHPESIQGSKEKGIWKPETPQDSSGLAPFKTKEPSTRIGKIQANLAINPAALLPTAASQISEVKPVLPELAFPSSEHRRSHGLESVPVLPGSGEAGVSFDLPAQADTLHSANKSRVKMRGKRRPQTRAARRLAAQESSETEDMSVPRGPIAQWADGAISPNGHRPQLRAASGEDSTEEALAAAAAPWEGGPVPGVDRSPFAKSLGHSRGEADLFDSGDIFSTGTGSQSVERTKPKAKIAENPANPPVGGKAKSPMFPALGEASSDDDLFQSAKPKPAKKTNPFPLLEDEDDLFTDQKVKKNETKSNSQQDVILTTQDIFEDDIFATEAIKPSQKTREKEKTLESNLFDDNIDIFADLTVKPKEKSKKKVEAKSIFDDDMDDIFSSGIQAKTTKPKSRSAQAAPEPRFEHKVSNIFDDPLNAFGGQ
Sequence of UniProt Q9H267 (Q9H267 whole entry, looked up): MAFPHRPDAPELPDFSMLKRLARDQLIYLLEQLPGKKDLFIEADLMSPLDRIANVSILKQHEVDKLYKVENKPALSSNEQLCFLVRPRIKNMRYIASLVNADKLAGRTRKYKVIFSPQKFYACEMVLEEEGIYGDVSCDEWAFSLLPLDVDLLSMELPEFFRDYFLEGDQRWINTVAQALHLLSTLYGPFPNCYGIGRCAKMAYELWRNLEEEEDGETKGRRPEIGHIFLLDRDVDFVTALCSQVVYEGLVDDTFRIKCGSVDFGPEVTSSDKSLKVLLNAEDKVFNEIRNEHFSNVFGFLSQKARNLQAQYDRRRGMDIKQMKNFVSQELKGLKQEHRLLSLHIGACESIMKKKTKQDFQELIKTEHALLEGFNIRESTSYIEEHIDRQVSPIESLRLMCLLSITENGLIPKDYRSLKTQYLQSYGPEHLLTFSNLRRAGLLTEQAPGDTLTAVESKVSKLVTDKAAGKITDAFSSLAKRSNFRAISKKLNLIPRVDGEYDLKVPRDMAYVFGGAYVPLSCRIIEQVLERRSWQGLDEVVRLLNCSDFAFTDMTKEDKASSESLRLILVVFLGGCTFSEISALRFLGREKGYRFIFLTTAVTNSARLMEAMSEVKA
Sequence of UniProt O43617 (O43617 whole entry, looked up): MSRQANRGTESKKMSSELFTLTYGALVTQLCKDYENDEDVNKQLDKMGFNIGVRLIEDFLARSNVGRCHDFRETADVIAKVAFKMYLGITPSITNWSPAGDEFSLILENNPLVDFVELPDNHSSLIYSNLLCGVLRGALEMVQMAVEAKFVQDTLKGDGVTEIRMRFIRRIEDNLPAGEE

Target | log2 fold change (bafetinib) | log2 fold change [1] | log2 fold change (nilotinib) | log2 fold change [2] | log2 fold change (dasatinib) | log2 fold change [3] | log2 fold change [4] | log2 fold change [5] | log2 fold change (tipifarnib) | log2 fold change (mubritinib) | log2 fold change [6] | log2 fold change [7] | log2 fold change [8] | log2 fold change [9] | log2 fold change (entinostat) | log2 fold change (vorinostat) | log2 fold change (citarinostat) | log2 fold change (silmitasertib) | log2 fold change [10] | log2 fold change [11]
TRAPPC3 (UniProt O43617) | -0.033 | 0.003 | -0.007 | -0.023 | -0.021 | -0.001 | 0.025 | 0.041 | -0.047 | 0.035 | 0.017 | -0.056 | -0.145 | -0.058 | 0.022 | 0.004 | 0.038 | 0.032 | 0 | -0.048
UBE2Q1 (UniProt Q7Z7E8) | -0.029 | 0.015 | -0.134 | -0.103 | -0.101 | -0.046 | -0.012 | 0.027 | -0.103 | 0.006 | -0.01 | -0.059 | -0.084 | -0.012 | 0.03 | 0.084 | 0.029 | 0.074 | -0.035 | -0.035
TMTC3 (UniProt Q6ZXV5) | -0.07 | -0.02 | -0.036 | 0 | -0.055 | 0.015 | -0.051 | 0.061 | -0.018 | 0.011 | -0.028 | -0.113 | -0.135 | -0.097 | -0.046 | 0.025 | 0.005 | 0.025 | -0.037 | -0.089
VPS33B (UniProt Q9H267) | 0.01 | 0.04 | -0.056 | -0.158 | -0.209 | 0.099 | 0.017 | -0.069 | -0.107 | 0.054 | -0.013 | -0.154 | -0.118 | -0.018 | 0.094 | 0.072 | 0.076 | -0.011 | 0.017 | -0.057
TRIP10 isoform 2 (UniProt Q15642) | -0.019 | 0.026 | 0.005 | -0.174 | 0.035 | -0.162 | -0.033 | -0.135 | -0.04 | 0.142 | -0.067 | 0.057 | -0.065 | -0.849 (active) | -0.2 | 0.026 | -0.11 | -0.065 | -0.052 | 0.008
TMEM70 (UniProt Q9BUB7) | -0.141 | 0.026 | 0.028 | -0.003 | -0.094 | 0.018 | 0.06 | 0.023 | -0.02 | 0.017 | -0.058 | -0.125 | -0.162 | -0.137 | 0.005 | 0.031 | 0.047 | 0.019 | -0.045 | -0.003
TNFRSF8 (UniProt P28908) | 0.01 | -0.089 | 0.074 | -0.049 | 0.032 | 0.043 | 0.014 | 0.032 | 0.042 | 0.069 | -0.12 | 0.128 | 0.106 | 0.025 | -0.066 | -0.078 | -0.003 | -0.052 | -0.053 | -0.025
USP9X (UniProt Q93008) | -0.016 | 0.071 | -0.099 | -0.056 | -0.122 | -0.004 | -0.052 | -0.021 | -0.126 | 0.052 | 0 | -0.062 | -0.174 | -0.041 | 0.037 | 0.06 | 0.032 | 0.017 | -0.015 | -0.056
UHRF1BP1 (UniProt Q6BDS2) | 0.042 | 0.015 | 0.138 | 0.003 | 0.044 | -0.023 | 0.045 | 0.021 | -0.005 | 0.028 | -0.019 | 0.074 | 0.019 | 0.029 | -0.058 | 0.004 | -0.012 | -0.043 | -0.032 | 0.007
TXNL1 (UniProt O43396) | 0.04 | 0.005 | -0.035 | -0.006 | -0.074 | 0.008 | -0.004 | -0.035 | -0.06 | 0.057 | -0.048 | -0.013 | -0.084 | -0.015 | 0.028 | 0.018 | 0.087 | 0.074 | -0.004 | -0.03
WDR18 (UniProt Q9BV38) | -0.031 | 0.05 | -0.059 | -0.024 | 0 | -0.048 | 0.029 | -0.016 | -0.018 | 0.022 | 0.013 | -0.021 | -0.043 | 0.054 | 0.019 | 0.025 | 0.018 | 0.013 | -0.03 | 0.017
WDR4 (UniProt P57081) | 0.455 (active) | -0.06 | 0.009 | 0.005 | -0.013 | -0.003 | 0.068 | -0.061 | -0.132 | 0.031 | -0.094 | 0.021 | -0.089 | -0.003 | -0.04 | -0.009 | 0.046 | -0.038 | -0.161 | -0.011
VPS11 (UniProt Q9H270) | -0.033 | 0.006 | -0.048 | -0.006 | -0.154 | 0.005 | -0.016 | -0.004 | -0.093 | 0.027 | -0.012 | -0.053 | -0.159 | -0.028 | 0.015 | 0.145 | 0.065 | 0.025 | 0.024 | 0.084
TRMT61A (UniProt Q96FX7) | -0.051 | 0.047 | 0.036 | 0.046 | 0.011 | -0.07 | -0.11 | -0.016 | 0.043 | -0.125 | 0.027 | 0.017 | 0.17 | 0.101 | -0.029 | 0.03 | 0.005 | 0.099 | 0.293 | -0.146
WASHC2A (UniProt Q641Q2) | -0.078 | -0.025 | 0.002 | -0.039 | 0.022 | -0.012 | -0.088 | 0.035 | 0.052 | 0.004 | -0.013 | -0.012 | -0.159 | 0.021 | -0.038 | 0.024 | -0.035 | 0.072 | 0.016 | -0.056
